Results on 40 molecules are retold here after the supplement of paper PMC8773631.

For orientation: cell viability means a read-out of living cells in per cent, often relative to untreated cells.

“And” between values parts separate entries of the source, which are not always exact repeats. Equal entries are not always repeated. Structures can show the parent of a compound that is named as a salt. ± gives the uncertainty stated by the source.

The assay concerns NCC-MFS5-C1. Briefly: cell viability relative to DMSO control; higher = less growth inhibition. The following applies: 10 µM; treatment time: 3 days. How it is done:
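NCC-MFS5-C1 myxofibrosarcoma cells (1x10^4 per well, 384-well) were treated on day 2 with 10 µM of each drug. On day 5, viability was read by CCK-8 absorbance at 450 nm and normalised to the DMSO control (%), n = 2.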
As for `CC[C@H](Nc1ncnc2[nH]cnc12)c1nc2cccc(F)c2c(=O)n1-c1ccccc1` [CAL-101 (Idelalisib, GS-1101)], the cell viability stood at 72.3 ± 6.2%.
The value for `COc1cc2nccc(Oc3ccc(NC(=O)C4(C(=O)Nc5ccc(F)cc5)CC4)cc3)c2cc1OC` was 93.8 ± 6.7%.
With `CCOc1cc(C(C)(C)C)ccc1C1=N[C@@](C)(c2ccc(Cl)cc2)[C@@](C)(c2ccc(Cl)cc2)N1C(=O)N1CCN(CCCS(C)(=O)=O)CC1`, the cell viability turned out to be 96 ± 5.5%.
To `C[C@@]12C[C@@]3(O)O[C@@H](O1)[C@]1(COC(=O)c4ccccc4)[C@H]3C[C@@]12O[C@@H]1O[C@H](CO)[C@@H](O)[C@H](O)[C@H]1O` [Paeoniflorin] belongs 83.6 ± 1.2%; to `CNC[C@H](O)c1ccc(O)c(O)c1` [Epinephrine Bitartrate], 106 ± 5.9%.
To `CCC[C@@H]1C[C@@H](C(=O)N[C@@H]([C@H]2O[C@H](SC)[C@H](O)[C@@H](O)[C@H]2O)[C@@H](C)O)N(C)C1` [Lincomycin HCl] belongs 80.5 ± 9.3%; to `CN(N=O)C(=O)NC1C(O)OC(CO)C(O)C1O` (stereo not given) [Streptozotocin (STZ)], 113 ± 27%; to `C#CCC(Cc1cnc2nc(N)nc(N)c2n1)c1ccc(C(=O)N[C@@H](CCC(=O)O)C(=O)O)cc1` (stereo not given in full) [Pralatrexate], 85 ± 4.1%.
To `CO[C@H]1C[C@@H]2CC[C@@H](C)[C@@](O)(O2)C(=O)C(=O)N2CCCC[C@H]2C(=O)O[C@H]([C@H](C)C[C@@H]2CC[C@@H](OC(=O)C(C)(CO)CO)[C@H](OC)C2)CC(=O)[C@H](C)/C=C(\C)[C@@H](O)[C@@H](OC)C(=O)[C@H](C)C[C@H](C)/C=C/C=C/C=C/1C` belongs 52.2 ± 7.9%.
Take `Cc1nc(Nc2ncc(C(=O)Nc3c(C)cccc3Cl)s2)cc(N2CCN(CCO)CC2)n1` [Dasatinib]: the cell viability came to 55.3 ± 5.5%.
For `O=c1[nH]c(=O)n([C@H]2C[C@H](O)[C@@H](CO)O2)cc1F` [Floxuridine], the cell viability worked out at 80 ± 3.9%.
With `CC(C)c1nc(CN(C)C(=O)N[C@@H](CCN2CCOCC2)C(=O)N[C@H](CC[C@H](Cc2ccccc2)NC(=O)OCc2cncs2)Cc2ccccc2)cs1` [Cobicistat (GS-9350)], the cell viability turned out to be 61.5 ± 0.43%.
Take `Nc1nc(Cl)nc2c1ncn2[C@H]1C[C@H](O)[C@@H](CO)O1` [Cladribine]: the cell viability worked out at 80 ± 9.5%.
The value for `CNC(=O)c1cc(Oc2ccc(NC(=O)Nc3ccc(Cl)c(C(F)(F)F)c3)cc2)ccn1` [Sorafenib Tosylate] was 45.3 ± 1.9%; that for `Cc1ccc(NC(=O)c2ccc(CN3CC[C@H](N(C)C)C3)c(C(F)(F)F)c2)cc1Nc1nccc(-c2cncnc2)n1` [Bafetinib (INNO-406)] was 2.79 ± 1.9%; that for `CO[C@H]1O[C@@H]2O[C@@]3(C)CC[C@H]4[C@H](C)CC[C@@H]([C@H]1C)[C@@]24OO3` [Artemether] was 91.2 ± 4.8%.
To `Cc1ccc(Nc2nccc(N(C)c3ccc4c(C)n(C)nc4c3)n2)cc1S(N)(=O)=O` belongs 61 ± 11%.
To `CC(C)(OCc1nn(Cc2ccccc2)c2ccccc12)C(=O)O` [Bindarit] belongs 85.93 ± 0.83%; to `Nc1nc2[nH]cnc2c(=S)[nH]1` [Thioguanine], 90.3 ± 0.61%; to `CCc1ccc(CCOc2ccc(CC3SC(=O)NC3=O)cc2)nc1` (stereo not given) [Pioglitazone], 95.3 ± 2.9%.
Turning to `CNC(=O)c1cc(Oc2ccc(NC(=O)Nc3ccc(Cl)c(C(F)(F)F)c3)cc2)ccn1` [Sorafenib], the cell viability came to 64.2 ± 1.6%.
The value for `CC[C@H]1OC(=O)[C@H](C)[C@@H](O[C@H]2C[C@@](C)(OC)[C@@H](O)[C@H](C)O2)[C@H](C)[C@@H](O[C@@H]2O[C@H](C)C[C@H](N(C)C)[C@H]2O)[C@](C)(O)C[C@@H](C)CN(C)[C@H](C)[C@@H](O)[C@]1(C)O` [Azithromycin] was 69.4 ± 0.75%; that for `CC(=O)c1c(C)c2cnc(Nc3ccc(N4CCNCC4)cn3)nc2n(C2CCCC2)c1=O` was 50.3% and 42.8%.
Consider `CN(C)c1nc(N(C)C)nc(N(C)C)n1` [Altretamine], for which the cell viability was 103 ± 3.1%.
To `CCN1CCN(Cc2ccc(Nc3ncc(F)c(-c4cc(F)c5nc(C)n(C(C)C)c5c4)n3)nc2)CC1` [Abemaciclib] belongs 76.5 ± 6.7%; to `Cc1cc(Nc2ncc(Cl)c(Nc3ccccc3S(=O)(=O)C(C)C)n2)c(OC(C)C)cc1C1CCNCC1` [Ceritinib (LDK378)], 7.58 ± 6.4%; to `O=c1c(-c2ccc(O)cc2)coc2cc(O)cc(O)c12` [Genistein], 81.4 ± 10%.
To `Cc1ccc(F)c(NC(=O)Nc2ccc(-c3cccc4[nH]nc(N)c34)cc2)c1` [Linifanib (ABT-869)] belongs 46.3 ± 12%.
Regarding `N#Cc1ccc(C(c2ccc(C#N)cc2)n2cncn2)cc1` [Letrozole], the cell viability came to 92.3 ± 6.4%.
To `COc1cc2/c(=N/c3ccc(Br)cc3F)nc[nH]c2cc1OCC1CCN(C)CC1` [Vandetanib (ZD6474)] belongs 52.5 ± 2.8%; to `CO[C@H](C(=O)[C@@H](O)[C@@H](C)O)[C@@H]1Cc2cc3cc(O[C@H]4C[C@@H](O[C@H]5C[C@@H](O)[C@H](O)[C@@H](C)O5)[C@H](O)[C@@H](C)O4)c(C)c(O)c3c(O)c2C(=O)[C@H]1O[C@H]1C[C@@H](O[C@H]2C[C@@H](O[C@H]3C[C@](C)(O)[C@H](O)[C@@H](C)O3)[C@H](O)[C@@H](C)O2)[C@H](O)[C@@H](C)O1` [Mithramycin A], 97.4 ± 4%.
To `CC(=O)[C@]1(O)Cc2c(O)c3c(c(O)c2[C@@H](O[C@H]2C[C@H](N)[C@H](O)[C@H](C)O2)C1)C(=O)c1ccccc1C3=O` [Idarubicin HCl] belongs 0.409 ± 0.53%; to `O=P(O)(O)C(O)(Cn1ccnc1)P(=O)(O)O` [Zoledronic Acid], 84.5 ± 7.6%; to `NCC(=O)CCC(=O)O` [5-Aminolevulinic acid HCl], 85.7 ± 2.2%.
For the molecule `Nc1ncn([C@H]2C[C@H](O)[C@@H](CO)O2)c(=O)n1` [Decitabine], the cell viability worked out at 134 ± 7.4%.
To `COc1cc(OC)cc(N(CCNC(C)C)c2ccc3ncc(-c4cnn(C)c4)nc3c2)c1` [Erdafitinib] belongs 33.1 ± 2%; to `CS(=O)(=O)c1ccc(C(=O)Nc2ccc(Cl)c(-c3ccccn3)c2)c(Cl)c1` [Vismodegib (GDC-0449)], 70.2 ± 7.4%.
The value for `COc1cccc2c1C(=O)c1c(O)c3c(c(O)c1C2=O)C[C@@](O)(C(=O)CO)C[C@@H]3O[C@H]1C[C@H](N)[C@H](O)[C@H](C)O1` [Doxorubicin (Adriamycin)] was 37.47 ± 0.32%.
For `Nc1ncn([C@@H]2O[C@H](CO)[C@@H](O)[C@H]2O)c(=O)n1` [Azacitidine], the cell viability amounted to 104 ± 13%.
The value for `O=C1CCC(N2C(=O)c3ccccc3C2=O)C(=O)N1` (stereo not given) [Thalidomide] was 84.4 ± 8.3%.
